This passage reports growth inhibition, inhibition and outcome results from PubChem BioAssay.

Experiment [1] can be described thus: antimalarial activity against Dd2 strain (AID 2302;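 active = growth inhibition above 50% at the single 2 µM test dose, taken to imply half-maximal potency below 2 µM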;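 note: 0% = DMSO untreated growth and 100% = chloroquine plus artemisinin killed control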). Conditions: P. falciparum Dd2 in RBCs, LDH growth readout, 72 h; at 2 µM; stronger effect = higher value.
The nature of experiment [2]: human hepatoma cell viability loss – ATP luminescence, cytotoxicity control for P. falciparum antimalarial project, primary screen (AID 2303;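 active = inhibition above 50%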;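 note: 0% = DMSO wells and 100% = digitonin-killed cells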). Conditions: HepG2 viability, 24-48 h, at 10 µM, stronger effect = higher value.
In experiment [3] the target is L-lactate dehydrogenase (Plasmodium falciparum (isolate CDC / Honduras)) (UniProt Q27743). Briefly: PfLDH activity inhibition – cell lysate, 3D7 strain, counter-screen for P. falciparum growth inhibition project (AID 2304).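 Note: 0% = vehicle and 100% = reference inhibitor.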 Conditions: P. falciparum 3D7 crude extract, LDH APAD/NBT absorbance; at 2 µM; stronger effect = higher value. For orientation: A counterscreen serves to expose hits that act by an unwanted route or on another target.
Sequence of L-lactate dehydrogenase (Plasmodium falciparum (isolate CDC / Honduras)) (Q27743 whole entry, looked up): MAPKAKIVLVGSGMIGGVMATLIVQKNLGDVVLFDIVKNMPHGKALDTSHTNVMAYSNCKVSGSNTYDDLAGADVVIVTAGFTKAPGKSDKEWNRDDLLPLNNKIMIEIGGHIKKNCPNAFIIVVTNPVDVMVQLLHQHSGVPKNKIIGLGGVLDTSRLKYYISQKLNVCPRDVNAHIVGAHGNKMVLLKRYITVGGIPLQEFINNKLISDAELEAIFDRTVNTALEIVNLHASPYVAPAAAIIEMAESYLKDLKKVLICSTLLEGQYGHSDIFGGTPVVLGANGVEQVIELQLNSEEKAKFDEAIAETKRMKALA

The nature of experiment [4]: inhibition of 3D7 malaria parasite growth – strain 3D7 (AID 2306).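 Note: 0% = DMSO wells and 100% = chloroquine plus artemisinin control wells.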 The note with it: P. falciparum 3D7 erythrocytic growth, LDH absorbance, 72 h; at 2 µM; stronger effect = higher value.
Experiment [5] deals with Calcium-dependent protein kinase 1 (Plasmodium falciparum (isolate 3D7)) (UniProt P62344). Briefly: PfCDPK1 kinase inhibitors, biochemical, TCAMS library (AID 1159585; cut-off not given, nearly all actives have IC50 up to about 0.98 µM;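 note: inhibitors leave more ATP so luminescence rises with inhibition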). Conditions: recombinant PfCDPK1, Kinase-Glo ATP depletion luminescence. In general terms: In Kinase-Glo more light means more ATP remaining.
Sequence of Calcium-dependent protein kinase 1 (Plasmodium falciparum (isolate 3D7)) (P62344 whole entry, looked up): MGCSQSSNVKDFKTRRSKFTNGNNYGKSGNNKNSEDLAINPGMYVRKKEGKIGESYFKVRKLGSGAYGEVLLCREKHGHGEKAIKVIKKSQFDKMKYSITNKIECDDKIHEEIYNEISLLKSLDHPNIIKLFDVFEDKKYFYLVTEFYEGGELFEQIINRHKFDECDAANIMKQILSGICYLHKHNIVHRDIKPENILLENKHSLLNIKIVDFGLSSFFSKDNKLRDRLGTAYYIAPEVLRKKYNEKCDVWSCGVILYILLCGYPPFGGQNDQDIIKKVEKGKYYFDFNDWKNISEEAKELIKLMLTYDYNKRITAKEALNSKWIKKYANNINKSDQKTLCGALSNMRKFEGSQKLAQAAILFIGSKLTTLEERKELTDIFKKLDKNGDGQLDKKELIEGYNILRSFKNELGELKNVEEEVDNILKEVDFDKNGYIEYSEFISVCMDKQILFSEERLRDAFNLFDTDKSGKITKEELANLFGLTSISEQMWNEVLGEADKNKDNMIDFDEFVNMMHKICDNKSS
For experiment [6], the target named is Plasmodium falciparum protein kinase 6 (PK6, PF3D7_1337100) (UniProt Q8IDW1). Briefly: PfPK6 kinase inhibitors, biochemical, TCAMS library (AID 1159586). Conditions: recombinant PfPK6, Kinase-Glo ATP depletion luminescence.
Sequence of Plasmodium falciparum protein kinase 6 (PK6, PF3D7_1337100) (Q8IDW1 1-305): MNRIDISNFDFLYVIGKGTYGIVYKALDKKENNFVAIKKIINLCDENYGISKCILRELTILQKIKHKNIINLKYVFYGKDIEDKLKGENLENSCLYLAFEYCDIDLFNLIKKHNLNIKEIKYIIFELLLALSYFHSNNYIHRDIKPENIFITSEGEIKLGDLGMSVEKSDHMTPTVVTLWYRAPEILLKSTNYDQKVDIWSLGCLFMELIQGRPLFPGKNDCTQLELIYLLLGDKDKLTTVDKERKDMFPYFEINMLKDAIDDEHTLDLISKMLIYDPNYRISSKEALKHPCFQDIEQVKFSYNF
The target of experiment [7] is Protein kinase 7 (PK7), Plasmodium falciparum 3D7 (PF3D7_0213400) (UniProt Q7YTF7). Briefly: inhibition of Plasmodium PK7 catalytic activity – biochemical, TCAMS antimalarial set, Kinase-Glo luminescence (AID 1159587). Conditions: recombinant PfPK7, Kinase-Glo ATP depletion luminescence.
Sequence of Protein kinase 7 (PK7), Plasmodium falciparum 3D7 (PF3D7_0213400) (Q7YTF7 1-343): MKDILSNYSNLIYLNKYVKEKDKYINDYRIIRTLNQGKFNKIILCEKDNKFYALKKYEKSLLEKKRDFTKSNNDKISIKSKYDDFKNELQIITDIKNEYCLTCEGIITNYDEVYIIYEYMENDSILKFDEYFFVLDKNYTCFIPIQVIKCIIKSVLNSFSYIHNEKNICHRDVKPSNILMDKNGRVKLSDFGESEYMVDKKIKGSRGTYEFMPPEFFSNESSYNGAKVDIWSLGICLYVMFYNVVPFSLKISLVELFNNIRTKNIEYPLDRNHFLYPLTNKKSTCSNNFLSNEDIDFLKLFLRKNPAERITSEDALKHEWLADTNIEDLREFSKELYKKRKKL
Experiment [8] concerns the target Calcium-dependent protein kinase 4 (Plasmodium falciparum (isolate 3D7)) (UniProt Q8IBS5). As to the kind of experiment: PfCDPK4 kinase inhibitors, biochemical, TCAMS library (AID 1159588; cut-off not given, nearly all actives have IC50 up to about 0.91 µM). The note with it: recombinant PfCDPK4, Kinase-Glo ATP depletion luminescence.

Structures are written as SMILES. Unmarked numbers belong to inactive results. For some of these results: Entries with a potency or affinity are not part of this list. Activity calls are given as the source filed them. Unless noted, the rule behind the calls is not given here.

Sequence of Calcium-dependent protein kinase 4 (Plasmodium falciparum (isolate 3D7)) (Q8IBS5 whole entry, looked up): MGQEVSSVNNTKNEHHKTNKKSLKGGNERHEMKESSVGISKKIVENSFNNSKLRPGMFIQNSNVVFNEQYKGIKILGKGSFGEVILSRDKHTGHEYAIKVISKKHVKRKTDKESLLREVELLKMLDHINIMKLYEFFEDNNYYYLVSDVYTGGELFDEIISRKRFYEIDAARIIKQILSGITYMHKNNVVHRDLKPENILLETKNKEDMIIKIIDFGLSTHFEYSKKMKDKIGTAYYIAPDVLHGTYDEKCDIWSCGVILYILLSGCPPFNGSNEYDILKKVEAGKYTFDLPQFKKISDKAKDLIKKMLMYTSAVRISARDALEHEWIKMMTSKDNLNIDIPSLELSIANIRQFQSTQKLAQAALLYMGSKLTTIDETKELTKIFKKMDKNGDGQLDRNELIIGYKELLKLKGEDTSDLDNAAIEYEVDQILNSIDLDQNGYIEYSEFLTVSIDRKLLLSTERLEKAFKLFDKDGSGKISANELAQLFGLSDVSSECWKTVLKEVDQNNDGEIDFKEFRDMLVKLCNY

Broadly, the inhibition is the drop in the measured response relative to a control, in per cent. For `CN1CCN(c2ccnc3cc4c(cc23)N(C(=O)Nc2ccc(-c3ccncc3)c3ccccc23)CC4)CC1`, the growth inhibition was 97% (active) in experiment [1] and 101% (active) in experiment [4]. For the same compound, the inhibition in experiment [2] is 10%; in experiment [3], -2%. The result in experiment [5], in experiment [6], in experiment [7] and in experiment [8] was inactive.

As for `COc1ccc(Nc2nc(NN=Cc3ccc(-c4ccc([N+](=O)[O-])cc4)o3)nc(Nc3ccccc3)n2)cc1`, the growth inhibition in experiment [1] was 17%; in experiment [4] it was 100% (active). The figures for the inhibition in experiment [2] and in experiment [3] were -8% and 5%, respectively. Besides, the result in experiment [5], in experiment [6], in experiment [7] and in experiment [8] was inactive.

For the compound `Nc1nc(N)c2cc(C(F)(F)F)ccc2n1`, the growth inhibition in experiment [1] is 1%; in experiment [4] it was 80% (active). Further, the inhibition in experiment [2] was 8%; in experiment [3], -3%. The outcome in experiment [5], in experiment [6], in experiment [7] and in experiment [8] was inactive.

On to `Cc1cc2c(cc1C(F)(F)F)N(C(=O)Nc1cc(OCCN(C(C)C)C(C)C)cc(C(F)(F)F)c1)CC2`, for which the figures for the growth inhibition in experiment [1] and in experiment [4] were 86% (active) and 100% (active), respectively. Besides, the inhibition in experiment [2] was 42%; in experiment [3], -2%. Moreover, the result in experiment [5], in experiment [6], in experiment [7] and in experiment [8] was inactive.

With `COc1cc2nccc(Nc3ccc(OCc4ccccc4)cc3)c2cc1OC`, the growth inhibition in experiment [1] was 99% (active); in experiment [4], 101% (active). Besides, the figures for the inhibition in experiment [2] and in experiment [3] were 35% and 1%, respectively. For the same compound, the outcome in experiment [5], in experiment [6], in experiment [7] and in experiment [8] was inactive.

For `COc1cc(C(=O)NC2CC(C)(C)N(C)C(C)(C)C2)ccc1-c1cc2cc(Cl)c(Cl)cc2[nH]1`, the figures for the growth inhibition in experiment [1] and in experiment [4] were 36% and 89% (active), respectively. Further, the inhibition is 65% (active) in experiment [2] and 1% in experiment [3]. The result in experiment [5], in experiment [6], in experiment [7] and in experiment [8] was inactive.

Regarding `CCNc1cc(C)nc(Nc2ccc(NC(=O)Cc3ccc(OC)cc3)cc2)n1`, the growth inhibition in experiment [1] was 47%; in experiment [4] it was 101% (active). Further, the values for the inhibition in experiment [2] and in experiment [3] were 30% and -1%, respectively. Also, the outcome in experiment [5], in experiment [6], in experiment [7] and in experiment [8] was inactive.

For the compound `CC(=O)c1ccc(NC(=O)Nc2ccc(N(C)c3ccnc(NC4CC4)n3)cc2)cc1`, the growth inhibition in experiment [1] is 60% (active); in experiment [4], 100% (active). The inhibition in experiment [2] was 59% (active); in experiment [3], 1%. The outcome in experiment [5], in experiment [6], in experiment [7] and in experiment [8] was inactive.

Consider `c1ccc2c3c(ccc2c1)Sc1c(ccc2ccccc12)N3`, for which the growth inhibition in experiment [1] is 31%; in experiment [4], 92% (active). Also, the inhibition in experiment [2] was -7%; in experiment [3] it was 0%. Besides, the outcome in experiment [5], in experiment [6], in experiment [7] and in experiment [8] was inactive.

With `CN1CCCN(Cc2ccc(-c3ccc(NS(=O)(=O)c4cccc5cccnc45)cc3)cc2)CC1`, the values for the growth inhibition in experiment [1] and in experiment [4] were 85% (active) and 99% (active), respectively. Moreover, the figures for the inhibition in experiment [2] and in experiment [3] were 35% and 5%, respectively. Further, the outcome in experiment [5], in experiment [6], in experiment [7] and in experiment [8] was inactive.

In the case of `CCOc1cc(C(=O)NCC2CCN(CC3CCCCC3)CC2)ccc1-c1nc2ccc(Cl)cc2[nH]1`, the growth inhibition in experiment [1] was 59% (active); in experiment [4], 98% (active). Besides, the inhibition is 14% in experiment [2] and -6% in experiment [3]. Moreover, the outcome in experiment [5], in experiment [6], in experiment [7] and in experiment [8] was inactive.

As to `O=C(Nc1cccc(N2CCC(NCc3cccnc3)CC2)c1)c1cccc(C(F)(F)F)c1`, the growth inhibition is 2% in experiment [1] and 98% (active) in experiment [4]. The inhibition in experiment [2] is 26%; in experiment [3], -3%. For the same compound, the outcome in experiment [5], in experiment [6], in experiment [7] and in experiment [8] was inactive.

With `Cn1c(/C=C/C(=O)NC2CCC(CCN3CCc4ccc(C#N)cc4CC3)CC2)cc2ccccc21` (stereo not given), the growth inhibition in experiment [1] was 29%; in experiment [4] it was 101% (active). The inhibition in experiment [2] was 15%; in experiment [3], -1%. Also, the result in experiment [5], in experiment [6], in experiment [7] and in experiment [8] was inactive.

Take `O=C(NCC1COc2ccccc2O1)c1cnc2c(c1)nc(-c1cnc(-c3ccccc3)[nH]1)n2CCSCc1c(F)cccc1Cl` (stereo not given): the growth inhibition in experiment [1] is 10%; in experiment [4] it was 95% (active). For the same compound, the figures for the inhibition in experiment [2] and in experiment [3] were 6% and 4%, respectively. In addition, the result in experiment [5], in experiment [6], in experiment [7] and in experiment [8] was inactive.

Turning to `COc1cc2c(cc1OCCN1CCC(N3CCCCC3)CC1)N(C(=O)/C=C/c1ccccc1Cl)CC2`, the growth inhibition in experiment [1] was 41%; in experiment [4], 102% (active). The inhibition in experiment [2] was 36%; in experiment [3], -1%. Moreover, the result in experiment [5], in experiment [6], in experiment [7] and in experiment [8] was inactive.

With `CCCOc1ccc(C(=O)Nc2nonc2-c2ccc(OC)c(OC)c2)cc1`, the values for the growth inhibition in experiment [1] and in experiment [4] were 97% (active) and 99% (active), respectively. For the same compound, the inhibition in experiment [2] was -9%; in experiment [3], 5%. The result in experiment [5], in experiment [6], in experiment [7] and in experiment [8] was inactive.

Turning to `COc1cc(-c2nc(-c3ccccc3)c(-c3ccc([N+](=O)[O-])cc3)[nH]2)cc(OC)c1O`, the growth inhibition in experiment [1] is 56% (active); in experiment [4], 98% (active). Also, the results for the inhibition in experiment [2] and in experiment [3] were 7% and -3%, respectively. Further, the result in experiment [5], in experiment [6], in experiment [7] and in experiment [8] was inactive.

With `COc1ccccc1Cn1ccnc1SCC(=O)Nc1cccc(C(F)(F)F)c1`, the growth inhibition in experiment [1] is 73% (active); in experiment [4] it was 86% (active). In addition, the values for the inhibition in experiment [2] and in experiment [3] were -6% and -2%, respectively. In addition, the result in experiment [5], in experiment [6], in experiment [7] and in experiment [8] was inactive.

Regarding `Cc1ccc(-c2nc3ccccc3o2)cc1NCc1cc(Cc2ccccc2)ccc1O`, the growth inhibition in experiment [1] was 50% (active); in experiment [4], 82% (active). The inhibition in experiment [2] is 45%; in experiment [3], -4%. The result in experiment [5], in experiment [6], in experiment [7] and in experiment [8] was inactive.

`COc1ccc2nccc([C@@H](O)CN3CCC(NC(=O)c4ccc(OC)c(N)c4)CC3)c2c1`: the growth inhibition in experiment [1] was 0%; in experiment [4] it was 93% (active). Further, the inhibition in experiment [2] is 9%; in experiment [3], -3%. The result in experiment [5], in experiment [6], in experiment [7] and in experiment [8] was inactive.
